# Measurements: PubChem BioAssay (NCI)
# About 83,000 compounds went through this panel and 20% of them were active in at least one assay; those are over-represented in the sample as a whole.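 Percent growth is the endpoint: 0 to 100 indicates growth inhibition (40 means 60% inhibition), 0 means no net growth, and negative values indicate cell death.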 The source made the active and inactive calls. Rule for the calls: active = growth percent below 10; inactive = the rest.
# Test system: RPMI-8226 leukemia
# Experiment: NCI-60 one-dose screen, 48 h (100 = growth as untreated, 0 = no growth, -100 = all killed)
# Details: 10 µM unless noted
row,Compound,growth
1,NS(=O)(=O)c1ccc(Nc2nc(N/N=C/c3ccc([N+](=O)[O-])cc3)nc(Nc3ccccc3)n2)cc1,43.3% (inactive)
2,COc1cc(NC2=C(Cl)C(=O)c3nc(C)ccc3C2=O)cc(OC)c1,-39.7% (active)
3,Cc1ccc(/C=C/CC(=O)Nc2ccc(C(=O)Nc3ccc(F)cc3N)cc2)cn1,19.8% (inactive)
4,O=C(c1ccc(O)cc1)[C@@H]1[C@@H]2CCCN2[C@@]2(C(=O)N(C(=O)c3ccc(F)cc3)c3ccccc32)[C@H]1c1ccc(F)cc1,75.6% (inactive)
5,COc1ccc(S(=O)(=O)n2cc(C=O)c3ccccc32)c(OC)c1,38.7% (inactive)
6,C#C[C@]1(O)CC[C@H]2[C@@H]3CC=C4c5sc(Nc6cc(Cl)ccn6)nc5CC[C@]4(C)[C@H]3CC[C@@]21C,-22.9% (active)
7,N#C/C(=C\c1ccc2ccccc2c1)C(=O)Nc1sc2c(c1C#N)CCC2,105% (inactive)
8,CN1CCN(Cc2ccc(NC(=O)c3cncc(C#Cc4cnc5ccc(O[C@H]6CCOC6)nn45)c3)cc2C(F)(F)F)CC1,-15.3% (active)
9,C/C=C/C=C1\C[C@H]2CO[C@H](O2)C1=O,95.4% (inactive)
10,O=C(NNc1nc2cc(F)cc(F)c2n2cccc12)c1ncccn1,12.7% (inactive)
11,C#CCOc1ccc(/C=N/Nc2nc(-c3cc(Cl)ccc3Cl)cs2)cc1,76.8% (inactive)
12,COc1ccc(-c2nc(SCC(C)C)nc(N/N=C\c3cccc([N+](=O)[O-])c3)c2C#N)cc1,66.9% (inactive)
13,CNC(=O)c1cc(Oc2ccc3nc(NC(=O)c4ccc(CN5CCN(C)CC5)c(C(F)(F)F)c4)sc3c2)ccn1,19.6% (inactive)
14,C#C[C@]1(O)CC[C@H]2[C@@H]3CC=C4c5sc(Nc6ccc(OC)nc6)nc5CC[C@]4(C)[C@H]3CC[C@@]21C,-21.7% (active)
15,O=C1Nc2ccc(Br)cc2/C1=N\c1nnc(-c2ccc(Cl)cc2)o1,62.5% (inactive)
16,CC(C)c1nn(-c2ccccc2)c(N2CCCCC2)c1/C=N/NC(N)=S,78.2% (inactive)
17,COc1cc(/C=C/C(=O)c2ccc(N3CCN(C)CC3)cc2)ccc1F,28.4% (inactive)
18,CC1CCN(S(=O)(=O)c2ncsc2-c2ccccc2)CC1,25.5% (inactive)
19,O=C1[C@@H]2Cc3c([nH]c4ccccc34)[C@H](c3c(Cl)cccc3Cl)N2C(=O)CN1C1CCN(Cc2ccccc2)CC1,7.38% (active)
20,C#C[C@]1(O)CC[C@H]2[C@@H]3CC=C4c5sc(Nc6ccncc6)nc5CC[C@]4(C)[C@H]3CC[C@@]21C,-26.6% (active)
21,C#CCOc1ccc(/C=N/Nc2nc(-c3cc4cc(Br)cc(Br)c4oc3=O)cs2)cc1,97.1% (inactive)
22,O=C1c2c(c3c4cccnc4[nH]c3c3ccc4ccccc4c23)C(=O)N1CCN1CCCCC1,70.3% (inactive)
23,NS(=O)(=O)Oc1ccc2nc(Nc3ccc(F)c(F)c3)ccc2c1,86.7% (inactive)
24,Cc1ccc(-c2csc(N/N=C/c3nc4ccccc4n3C3CC3)n2)cc1,84.8% (inactive)
25,O=C1c2c(c3c4cc(Br)ccc4[nH]c3c3ccc4ccccc4c23)C(=O)N1CCN1CCCCC1,-36.5% (active)
26,Cc1cnc2nc(NN)[nH]n12,104% (inactive)
27,O=C(NCCCCCCNC(=O)c1c2c(nc3ccccc13)-c1cccnc1SC2)c1c2c(nc3ccccc13)-c1cccnc1SC2,58.9% (inactive)
28,COc1cc(/C=N/n2cnc3oc(-c4ccccc4)cc3c2=N)cc(CN2CCCC2)c1O,-42.2% (active)
29,C#C[C@]1(O)CC[C@H]2[C@@H]3CC=C4c5sc(Nc6cccc(Cl)n6)nc5CC[C@]4(C)[C@H]3CC[C@@]21C,-23.2% (active)

# Test system: OVCAR-8 ovarian
# Experiment: as above
# Details: 10 µM unless noted
row,Compound,growth
1,C#C[C@]1(O)CC[C@H]2[C@@H]3CC=C4c5sc(Nc6cccc(C)n6)nc5CC[C@]4(C)[C@H]3CC[C@@]21C,39% (inactive)
2,Clc1ccc(-c2csc(N/N=C/c3nc4ccccc4n3C3CC3)n2)cc1,99% (inactive)
3,O=C(NNc1nc2cc(F)c(F)cc2n2cccc12)c1ccncn1,17.5% (inactive)
4,CCn1c2ccc(/C=N/NS(=O)(=O)CCN(C)C)cc2c2cc(/C=N/NS(=O)(=O)CCN(C)C)ccc21,104% (inactive)
5,COc1ccc(-c2nnc(/N=C3/C(=O)Nc4ccc(Br)cc43)o2)cc1,99.9% (inactive)
6,O=C(CCCCCCN1CC(=O)N2[C@@H](c3ccc(Cl)c(F)c3)c3[nH]c4ccccc4c3C[C@H]2C1=O)NO,66.5% (inactive)
7,O=C(N/N=C\c1ccc(Cl)cc1)c1ccc2nc(-c3ccc(Br)cc3)[nH]c2c1,-14.4% (active)
8,O=C1CSC(=O)N1Cc1cc2ccccc2nc1Cl,98.7% (inactive)
9,CCCCSc1nnc(-c2ccc(-c3ccc(Cl)cc3)nc2C)o1,109% (inactive)
10,COc1ccc(/C=N\NC(=O)c2ccc3nc(-c4ccc(Br)cc4)[nH]c3c2)cc1,13.6% (inactive)
11,NS(=O)(=O)c1ccc(Nc2nc(N/N=C/c3ccc([N+](=O)[O-])cc3)nc(Nc3ccccc3)n2)cc1,33.2% (inactive)
12,COc1cc(NC2=C(Cl)C(=O)c3nc(C)ccc3C2=O)cc(OC)c1,-0.815% (active)
13,Cc1ccc(/C=C/CC(=O)Nc2ccc(C(=O)Nc3ccc(F)cc3N)cc2)cn1,48.4% (inactive)
14,O=C(c1ccc(O)cc1)[C@@H]1[C@@H]2CCCN2[C@@]2(C(=O)N(C(=O)c3ccc(F)cc3)c3ccccc32)[C@H]1c1ccc(F)cc1,93.2% (inactive)
15,COc1ccc(S(=O)(=O)n2cc(C=O)c3ccccc32)c(OC)c1,76.1% (inactive)
16,C#C[C@]1(O)CC[C@H]2[C@@H]3CC=C4c5sc(Nc6cc(Cl)ccn6)nc5CC[C@]4(C)[C@H]3CC[C@@]21C,48.7% (inactive)
17,N#C/C(=C\c1ccc2ccccc2c1)C(=O)Nc1sc2c(c1C#N)CCC2,100% (inactive)
18,CN1CCN(Cc2ccc(NC(=O)c3cncc(C#Cc4cnc5ccc(O[C@H]6CCOC6)nn45)c3)cc2C(F)(F)F)CC1,-72.6% (active)
19,C/C=C/C=C1\C[C@H]2CO[C@H](O2)C1=O,99.7% (inactive)
20,O=C(NNc1nc2cc(F)cc(F)c2n2cccc12)c1ncccn1,16.7% (inactive)

row,Compound,growth
1,C#CCOc1ccc(/C=N/Nc2nc(-c3cc(Cl)ccc3Cl)cs2)cc1,93.5% (inactive)
2,COc1ccc(-c2nc(SCC(C)C)nc(N/N=C\c3cccc([N+](=O)[O-])c3)c2C#N)cc1,25.5% (inactive)
3,CNC(=O)c1cc(Oc2ccc3nc(NC(=O)c4ccc(CN5CCN(C)CC5)c(C(F)(F)F)c4)sc3c2)ccn1,73.8% (inactive)
4,C#C[C@]1(O)CC[C@H]2[C@@H]3CC=C4c5sc(Nc6ccc(OC)nc6)nc5CC[C@]4(C)[C@H]3CC[C@@]21C,27.7% (inactive)
5,O=C1Nc2ccc(Br)cc2/C1=N\c1nnc(-c2ccc(Cl)cc2)o1,82.6% (inactive)
6,CC(C)c1nn(-c2ccccc2)c(N2CCCCC2)c1/C=N/NC(N)=S,97.1% (inactive)
7,COc1cc(/C=C/C(=O)c2ccc(N3CCN(C)CC3)cc2)ccc1F,88.9% (inactive)
8,CC1CCN(S(=O)(=O)c2ncsc2-c2ccccc2)CC1,101% (inactive)
9,O=C1[C@@H]2Cc3c([nH]c4ccccc34)[C@H](c3c(Cl)cccc3Cl)N2C(=O)CN1C1CCN(Cc2ccccc2)CC1,47.7% (inactive)
10,C#C[C@]1(O)CC[C@H]2[C@@H]3CC=C4c5sc(Nc6ccncc6)nc5CC[C@]4(C)[C@H]3CC[C@@]21C,51.4% (inactive)
11,C#CCOc1ccc(/C=N/Nc2nc(-c3cc4cc(Br)cc(Br)c4oc3=O)cs2)cc1,100% (inactive)
12,O=C1c2c(c3c4cccnc4[nH]c3c3ccc4ccccc4c23)C(=O)N1CCN1CCCCC1,49.5% (inactive)
13,NS(=O)(=O)Oc1ccc2nc(Nc3ccc(F)c(F)c3)ccc2c1,96.1% (inactive)
14,Cc1ccc(-c2csc(N/N=C/c3nc4ccccc4n3C3CC3)n2)cc1,18.9% (inactive)
15,O=C1c2c(c3c4cc(Br)ccc4[nH]c3c3ccc4ccccc4c23)C(=O)N1CCN1CCCCC1,-51.8% (active)
16,Cc1cnc2nc(NN)[nH]n12,98% (inactive)
17,O=C(NCCCCCCNC(=O)c1c2c(nc3ccccc13)-c1cccnc1SC2)c1c2c(nc3ccccc13)-c1cccnc1SC2,78.2% (inactive)
18,COc1cc(/C=N/n2cnc3oc(-c4ccccc4)cc3c2=N)cc(CN2CCCC2)c1O,-22.2% (active)
19,C#C[C@]1(O)CC[C@H]2[C@@H]3CC=C4c5sc(Nc6cccc(Cl)n6)nc5CC[C@]4(C)[C@H]3CC[C@@]21C,29.3% (inactive)
